Bioassay records from PubChem BioAssay.
Most compounds without a hit are left out; they make up all but 4.1% or so of the library.
UGM FP inh = Mtb UDP-galactopyranose mutase inhibition; purified UGM, fluorescence polarization probe displacement; inhibition, % at 10 µM; P9WIQ1; 0.06% of 320,000 active; AID 504406; in the data active means inhibition above about 10%, passing the limit was not always enough
GDH-TPI counter-1 = inhibits GDH-TPI coupling enzymes, artifact for Mtb FBA screen. GDH-TPI coupled enzyme counterscreen, NADH absorbance. inhibition, % at 4.8 µM. 1.2% of 360,000 active. AID 588335; in the data active means inhibition above about 30%
RecA intein inh = blocks M. tuberculosis RecA intein splicing. P9WHJ3. cell-free RecA intein splicing, fluorescence. inhibition, % (no concentration beside the values). 0.75% of 290,000 active. AID 2221; in the data active means inhibition above about 30%
Mtb FBA inh = Mtb fructose-bisphosphate aldolase inhibition | inhibition, % at 1 µM | P9WQA3 | 2.3% of 360,000 active | AID 588726 | purified M. tuberculosis FBA, fluorescence read-out
Target sequence (P9WQA3 whole entry, looked up): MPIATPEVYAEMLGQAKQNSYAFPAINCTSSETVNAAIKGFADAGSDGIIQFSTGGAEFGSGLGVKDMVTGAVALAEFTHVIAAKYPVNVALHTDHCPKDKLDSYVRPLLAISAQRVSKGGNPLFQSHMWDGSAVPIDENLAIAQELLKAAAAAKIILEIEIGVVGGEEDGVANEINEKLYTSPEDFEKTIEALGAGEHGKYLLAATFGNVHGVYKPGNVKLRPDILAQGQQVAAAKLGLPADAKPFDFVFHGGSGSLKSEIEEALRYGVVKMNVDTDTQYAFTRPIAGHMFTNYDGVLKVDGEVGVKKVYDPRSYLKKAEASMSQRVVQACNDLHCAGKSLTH
Rv3671c inh = inhibits the M. tuberculosis serine protease Rv3671c; AID 2606; P9WHR9; 0.048% of 320,000 active; inhibition, % at 5.96 µM; in the data active means inhibition above about 38%;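 further: extracellular domain of Rv3671c used as enzyme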
BH1578 lux ind = inducers of Vibrio cholerae quorum light production without autoinducers. V. cholerae BH1578 lux reporter, luminescence, 6 h. activation, % at 18.7 µM. 0.16% of 350,000 active. AID 588436; in the data active means activation mostly above about 9.7%, no sharp cut-off
Mtb FBA confirm = Mtb FBA inhibition, confirmed; inhibition, % at 1 µM; shares compounds with Mtb FBA inh; purified M. tuberculosis FBA, fluorescence read-out; 78% of 5,600 active
GDH-TPI counter-2 = GDH-TPI inhibition counter-screen for FBA inhibitors; shares compounds with Mtb FBA inh; GDH-TPI coupled enzyme counterscreen, fluorescence; inhibition, % at 1 µM; 81% of 5,600 active; AID 652141; in the data active means inhibition above about 10%
Numbers stand for hits; i = inactive; nt = no result shown; + = active, no number. Unless noted, no stated cut-off is given here; in the data, active means inhibition above about 27%; inactive means the rest.

SMILES	UGM FP inh	GDH-TPI counter-1	RecA intein inh	Mtb FBA inh	Rv3671c inh	BH1578 lux ind	Mtb FBA confirm	GDH-TPI counter-2
COC(=O)c1ccc2nc(Nc3nc4ccc(F)cc4s3)sc2c1	i	i	i	37.9	i	i	130.8	121.8
CCOc1ccc(S(=O)(=O)Nc2ccccc2C(=O)NCC2CCCO2)cc1 (stereo unspecified)	i	i	i	31.0	i	i	148.2	108.1
CCCC(=O)Nc1ccc2oc(-c3ccncc3)nc2c1	i	i	i	i	i	i	nt	nt
CC(C)NC(=O)C1(C)CCN1C(=O)c1ccc(F)c(Cl)c1 (stereo unspecified)	nt	i	nt	i	nt	i	nt	nt
CN(C)c1ccc(/C=N/NC(=O)c2ccccn2)cc1	i	i	i	i	i	i	nt	nt
CC(C)c1cc(=O)n2c(nc3ccccc32)[nH]1	i	i	i	45	i	i	119	108
Cc1c(CC(=O)O)c(=O)oc2c(C)c(OCc3c(F)cccc3Cl)ccc12	i	i	i	44	nt	i	76	67
CCOc1ccc(Oc2c(C)oc3cc(O)ccc3c2=O)cc1	i	i	i	44	i	i	+	160
CC(C)CC1NC(C(=O)O)Cc2c1[nH]c1ccccc21 (stereo unspecified)	i	i	i	i	i	i	nt	nt
Cc1ncc(C(=O)O)c(C(=O)O)c1N	i	i	i	34	i	i	i	15
CCCN(Cc1ccccc1)C(=S)Nc1ccc(SC(F)F)cc1	nt	i	i	i	nt	i	nt	nt
Cc1ccc(F)cc1NC(=O)CCNC(=O)c1ccc([N+](=O)[O-])cc1	i	i	i	37	i	i	163	124
Cc1nn(Cc2ccccc2)c(C)c1/C=N/NC(=O)c1ccncc1	i	i	i	i	i	i	nt	nt
CCOC(=O)C1=C(c2ccccc2)OC(N)=C(C#N)C1c1ccncc1 (stereo unspecified)	i	i	i	43.4	i	i	66.7	65.7
COc1ccc(-n2c(C)cc3cc(OC(C)=O)ccc32)cc1	i	i	i	58	i	i	68	49
C[C@]12c3[nH]c4cc(-c5ccco5)ccc4c3CCN1C(=O)[C@@H](CC(=O)NCCCn1ccnc1)C[C@@H]2C(=O)N1CCOCC1	nt	i	nt	28	nt	i	i	i
Cc1cccc(NC(=S)N(Cc2ccco2)C(C)c2cccs2)c1 (stereo unspecified)	i	i	i	i	i	i	nt	nt
COc1ccc(CNC(=O)c2c(N)n(CCCN3CCOCC3)c3nc4ccccc4nc23)cc1	i	i	i	55	i	i	132	107
CCOC(=O)Cc1cc(=O)n2[nH]c(C)c(-c3ccc(Cl)cc3)c2n1	i	i	i	62	i	i	156	110
CCOC(=O)C1=C(c2ccccc2)OC(N)=C(C#N)C1c1cccs1 (stereo unspecified)	i	i	i	i	i	i	nt	nt
O=C(O)COc1ccc2c3c(c(=O)oc2c1)CCC3	i	i	i	96	i	i	72	47
CC(=O)N(C(C)=O)c1ccc(Oc2ccc(Oc3ccc(N(C(C)=O)C(C)=O)cc3)cc2)cc1	nt	i	nt	i	nt	i	nt	nt
O=c1[nH]cccc1-c1nc2cc(Cl)ccc2n1Cc1ccccc1	i	i	i	77	i	i	i	i
Cc1ccc(N=C(NO)c2cnccc2C(F)(F)F)c(C)c1	i	i	i	i	i	i	nt	nt
O=C(/C=C/c1ccc(S(=O)(=O)N2CCOCC2)cc1)NCCc1ccc(C(F)(F)F)cc1	i	i	nt	i	i	i	nt	nt
SMILES	UGM FP inh	GDH-TPI counter-1	RecA intein inh	Mtb FBA inh	Rv3671c inh	BH1578 lux ind	Mtb FBA confirm	GDH-TPI counter-2
COc1ccc2cc(C#N)c(N3CCOCC3)nc2c1	i	i	i	37	i	i	66	63
CCc1nc2ccc(C(=O)Nc3ccc(C(N)=O)cc3)cn2c1N(CCC(C)C)CCN(C)C	nt	i	nt	i	nt	i	nt	nt
Cc1c(O[C@@H]2O[C@H](CO)[C@@H](O)[C@H](O)[C@H]2O)ccc2c1oc(=O)c1ccccc12	i	i	i	88	nt	i	62	52
O=C(NCc1ccc(Cl)cc1)c1cnn2ccccc12	nt	i	i	38.1	i	i	i	i
CCN1CCN(C(=O)CN2C(=O)COc3ccc(S(=O)(=O)N4CCOCC4)cc32)CC1	i	i	i	i	i	i	nt	nt
CN1CCCc2cc3c(C(F)(F)F)cc(=O)oc3nc21	i	i	i	30	i	i	130	111
O=C(O)CCCC(=O)Nc1nc2n(n1)C(c1ccc(F)cc1)CC(c1ccc(Cl)cc1)N2 (stereo unspecified)	i	i	i	i	i	i	nt	nt
C=C1c2nc3ccccc3n2C=C(c2ccc(C)cc2)N1c1ccccc1	nt	i	nt	i	nt	nt	nt	nt
CCN(CC)CCCNc1cc2n(c(=O)n1)CCc1cc(OC)c(OC)cc1-2	i	i	i	41	i	i	i	i
CC1(C)CC(=O)C2=C(C1)N(CCN1CCOCC1)C1=C(C(=O)CC(C)(C)C1)C2c1ccc(Cl)c([N+](=O)[O-])c1	i	i	i	i	i	i	nt	nt
CC(=O)c1ccc(N2CCN(C(=O)C(=O)c3cn(CC(=O)N4CCCCCC4)c4ccccc34)CC2)cc1	i	i	i	i	i	i	nt	nt
CCOC(=O)c1cnc2ccc(C)cn2c1=O	i	i	nt	65	i	i	i	i
CC(C)CNC(=O)[C@H](Cc1ccccc1)NC(=O)c1cccs1	i	i	i	i	i	i	nt	nt
COC(=O)[C@]1(C)N[C@H](c2ccc(-c3cccc(Cl)c3)c(OC)c2)[C@@H]2C(=O)N(C)C(=O)[C@@H]21	i	i	nt	37.9	i	i	46.8	40.8
Cc1cc(=O)oc2cc(OCC(=O)OC(C)C(=O)Nc3ccc(S(N)(=O)=O)cc3)ccc12 (stereo unspecified)	i	i	nt	33	i	nt	82	66
CC(Oc1ccc2c3c(c(=O)oc2c1)CCCC3)C(=O)NC1CC(C)(C)NC(C)(C)C1 (stereo unspecified)	i	i	i	64	i	i	+	182
C=CCNc1nc(Nc2cc(Cl)ccc2OC)nc(OC)n1	i	i	i	i	i	i	nt	nt
CCOc1ccc(/C(O)=C2/C(=O)C(=O)N(CCOCCO)C2c2ccc(F)cc2)cc1 (stereo unspecified)	i	i	i	i	i	i	nt	nt
CC(=O)Nc1ccc(C2Nc3ccccc3C(=O)N2C2CCCCC2)cc1 (stereo unspecified)	i	i	i	61	i	i	i	i
Cc1ccc2oc(-c3cccc(N)c3)nc2c1	i	i	nt	78	i	i	63	58
Cc1ccc(NC(=O)c2cnccn2)c(C)c1	i	i	i	i	i	i	nt	nt
O=C(N/N=C/c1cc2c(cc1Br)OCO2)c1cc2ccccc2o1	i	i	i	i	i	i	nt	nt
Cn1cc(CNCc2cn(C)nc2-c2ccc(C3CCCCC3)cc2)cn1	i	i	i	i	i	i	nt	nt
COc1cc(NC(=O)C2(C)CCN2C(C)C)cc(OC)c1OC (stereo unspecified)	nt	i	nt	i	nt	i	nt	nt
Clc1ccc(-c2ccnc(-n3cccc3)n2)s1	i	i	i	45.3	i	i	+	156.9
